# Laboratory results taken from the supplement of paper PMC10037445.
# Where “and” joins values, the source holds several entries; their conditions need not be identical. Identical values can stand only once. Whole data set: some 2,900 compounds, median “NF-kB SEAP reporter activity, fold change vs agonist alone” near 0.99, cut for the highest 2% near 2.6. The sample holds the highest values, similar compounds and a random draw of the others, so the mix is not that of the screen.
# Key:
# [1] = tested on: RAW-Dual; assay: NF-kB SEAP reporter activity, fold change vs agonist alone; cytotoxicity flag (confluency mask): not cytotoxic; higher = enhanced NF-kB activity
# In short: (§1)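 After 50 nL of library stock was delivered by pin tool to RAW-Dual macrophages (50,000 cells/well, DMEM, 384-well plates), a PRR agonist was added 1 h later and the plates were kept at 37 °C, 5% CO2. Twenty hours later, IRF was read from supernatant by QuantiLuc luminescence and NF-κB by QuantiBlue absorbance at 620 nm. Reporter activity is stated as fold change over agonist-alone wells. Wells with IncuCyte confluency under 70% of agonist controls in both mask sets were counted as cytotoxic.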
# [2] = tested on: RAW-Dual; assay: NF-kB SEAP reporter activity, fold change vs agonist alone; higher = enhanced NF-kB activity; settings: library stock concentration (final ~1000-fold dilution): 10 mM
# In short: as §1
# [3] = tested on: RAW-Dual; assay: NF-kB SEAP reporter activity, fold change vs agonist alone; cytotoxicity flag (confluency mask): cytotoxic (confluency <70% of control); higher = enhanced NF-kB activity
# In short: as §1
# [4] = agonist: ODN 1826 (TLR9) 0.5 ug/mL
# [5] = agonist: Pam2CSK4 (TLR2/6) 0.1 ug/mL
# [6] = agonist: Pam3CSK4 (TLR2/1) 0.1 ug/mL
# [7] = cytotoxicity flag (confluency mask): not cytotoxic, agonist: Imiquimod (TLR7) […]
# [8] = cytotoxicity flag (confluency mask): not cytotoxic, agonist: MPLA (TLR4) […]
# [9] = cytotoxicity flag (confluency mask): cytotoxic (confluency <70% of control), agonist: Imiquimod (TLR7) […]
# [10] = cytotoxicity flag (confluency mask): cytotoxic (confluency <70% of control), agonist: MPLA (TLR4) […]
smiles,measurement,setting,value
CCCC1CC(C(=O)NC(C(C)Cl)C2OC(SC)C(O)C(O)C2O)N(C)C1 (stereo not drawn) (library stock concentration (final ~1000-fold dilution): 10 mM),NF-kB SEAP reporter activity,[1]; agonist: LPS (TLR4) 0.1 ug/mL,1.14
same,NF-kB SEAP reporter activity,[1]; [4],1.04
same,NF-kB SEAP reporter activity,[1]; [5],1.04
same,NF-kB SEAP reporter activity,[1]; [6],1.17
CCCC1CC(C(=O)NC(C(C)Cl)C2OC(SC)C(O)C(O)C2O)N(C)C1 (stereo not drawn),NF-kB SEAP reporter activity,[2]; [7],1.02
same,NF-kB SEAP reporter activity,[2]; [8],1.07
COc1cccc2c1C(=O)c1c(O)c3c(c(O)c1C2=O)CC(O)(C(C)=O)CC3OC1CC(N)C(O)C(C)O1.Cl (stereo not drawn),NF-kB SEAP reporter activity,[2]; [9],0.365
same,NF-kB SEAP reporter activity,[2]; [10],0.213
COc1cccc2c1C(=O)c1c(O)c3c(c(O)c1C2=O)CC(O)(C(C)=O)CC3OC1CC(N)C(O)C(C)O1.Cl (stereo not drawn) (library stock concentration (final ~1000-fold dilution): 10 mM),NF-kB SEAP reporter activity,[3]; agonist: LPS (TLR4) 0.1 ug/mL,0.249
same,NF-kB SEAP reporter activity,[3]; [4],0.191
same,NF-kB SEAP reporter activity,[3]; [5],0.0932
same,NF-kB SEAP reporter activity,[3]; [6],0.195
CC1CN(CC(Cc2ccccc2)C(=O)NCC(=O)O)CCC1(C)c1cccc(O)c1 (stereo not drawn),NF-kB SEAP reporter activity,[2]; [7],1.03
same,NF-kB SEAP reporter activity,[2]; [8],1.01
CC1CN(CC(Cc2ccccc2)C(=O)NCC(=O)O)CCC1(C)c1cccc(O)c1 (stereo not drawn) (library stock concentration (final ~1000-fold dilution): 10 mM),NF-kB SEAP reporter activity,[1]; agonist: LPS (TLR4) 0.1 ug/mL,1.51
same,NF-kB SEAP reporter activity,[1]; [4],1.01
same,NF-kB SEAP reporter activity,[1]; [5],0.937
same,NF-kB SEAP reporter activity,[1]; [6],0.609
Cn1cc(Nc2nccc(N3CC4CCC(C3)N4C(=O)C3CC3(F)F)n2)cn1 (stereo not drawn) (library stock concentration (final ~1000-fold dilution): 10 mM),NF-kB SEAP reporter activity,[1]; agonist: LPS (TLR4) 0.1 ug/mL,0.973
same,NF-kB SEAP reporter activity,[1]; [4],1.3
same,NF-kB SEAP reporter activity,[1]; [5],1.69
same,NF-kB SEAP reporter activity,[1]; [6],2.02
Cn1cc(Nc2nccc(N3CC4CCC(C3)N4C(=O)C3CC3(F)F)n2)cn1 (stereo not drawn),NF-kB SEAP reporter activity,[2]; [7],1.19
same,NF-kB SEAP reporter activity,[2]; [8],0.995
CC(NCCC(c1ccccc1)c1ccccc1)c1ccccc1.Cl (stereo not drawn),NF-kB SEAP reporter activity,[2]; [10],1.24
CC(NCCC(c1ccccc1)c1ccccc1)c1ccccc1.Cl (stereo not drawn) (library stock concentration (final ~1000-fold dilution): 10 mM),NF-kB SEAP reporter activity,[3]; agonist: LPS (TLR4) 0.1 ug/mL,1.18
same,NF-kB SEAP reporter activity,[3]; [4],0.723
same,NF-kB SEAP reporter activity,[3]; [5],0.754
same,NF-kB SEAP reporter activity,[3]; [6],0.637
CCCCCCCCCCCC(CC1OC(=O)C1CCCCCC)OC(=O)C(CC(C)C)NC=O (stereo not drawn) (library stock concentration (final ~1000-fold dilution): 10 mM),NF-kB SEAP reporter activity,[1]; agonist: LPS (TLR4) 0.1 ug/mL,1.07
same,NF-kB SEAP reporter activity,[1]; [4],1.02
same,NF-kB SEAP reporter activity,[1]; [5],0.959
same,NF-kB SEAP reporter activity,[1]; [6],0.978
CCCCCCCCCCCC(CC1OC(=O)C1CCCCCC)OC(=O)C(CC(C)C)NC=O (stereo not drawn),NF-kB SEAP reporter activity,[2]; [7],0.823
same,NF-kB SEAP reporter activity,[2]; [8],0.902
CN(C)C/C=C/C(=O)Nc1ccc(C(=O)Nc2cccc(Nc3ncc(Cl)c(-c4c[nH]c5ccccc45)n3)c2)cc1.Cl.Cl,NF-kB SEAP reporter activity,[2]; [9],0.142
same,NF-kB SEAP reporter activity,[2]; [10],0.258
CN(C)C/C=C/C(=O)Nc1ccc(C(=O)Nc2cccc(Nc3ncc(Cl)c(-c4c[nH]c5ccccc45)n3)c2)cc1.Cl.Cl (library stock concentration (final ~1000-fold dilution): 10 mM),NF-kB SEAP reporter activity,[3]; agonist: LPS (TLR4) 0.1 ug/mL,0.242
same,NF-kB SEAP reporter activity,[3]; [4],0.189
same,NF-kB SEAP reporter activity,[3]; [5],0.0773
same,NF-kB SEAP reporter activity,[3]; [6],0.176
N#Cc1ccnc(N2C(=O)CCC2C(=O)N(c2cncc(F)c2)C(C(=O)NC2CC(F)(F)C2)c2ccccc2Cl)c1 (stereo not drawn) (library stock concentration (final ~1000-fold dilution): 10 mM),NF-kB SEAP reporter activity,[1]; agonist: LPS (TLR4) 0.1 ug/mL,1.37
same,NF-kB SEAP reporter activity,[1]; [4],1.16
same,NF-kB SEAP reporter activity,[1]; [5],0.753
same,NF-kB SEAP reporter activity,[1]; [6],0.775
N#Cc1ccnc(N2C(=O)CCC2C(=O)N(c2cncc(F)c2)C(C(=O)NC2CC(F)(F)C2)c2ccccc2Cl)c1 (stereo not drawn),NF-kB SEAP reporter activity,[2]; [7],1.14
same,NF-kB SEAP reporter activity,[2]; [8],1.16
CCOC(=O)C1=C(COCCN)NC(C)=C(C(=O)OC)C1c1ccccc1Cl.O=S(=O)(O)c1ccccc1 (stereo not drawn) (library stock concentration (final ~1000-fold dilution): 10 mM),NF-kB SEAP reporter activity,[3]; agonist: LPS (TLR4) 0.1 ug/mL,2.27
same,NF-kB SEAP reporter activity,[3]; [4],0.532
same,NF-kB SEAP reporter activity,[3]; [5],0.907
same,NF-kB SEAP reporter activity,[3]; [6],0.924
CCOC(=O)C1=C(C)NC(C)=C(C(=O)OC)C1c1cccc(Cl)c1Cl (stereo not drawn) (library stock concentration (final ~1000-fold dilution): 10 mM),NF-kB SEAP reporter activity,[1]; agonist: LPS (TLR4) 0.1 ug/mL,0.607
same,NF-kB SEAP reporter activity,[1]; [4],0.648
same,NF-kB SEAP reporter activity,[1]; [5],0.408
same,NF-kB SEAP reporter activity,[1]; [6],0.423
CCOC(=O)C1=C(COCCN)NC(C)=C(C(=O)OC)C1c1ccccc1Cl.O=S(=O)(O)c1ccccc1 (stereo not drawn),NF-kB SEAP reporter activity,[2]; [9],2.53
same,NF-kB SEAP reporter activity,[2]; [10],2.58
CCCC(=O)OCOC(=O)C1=C(C)NC(C)=C(C(=O)OC)C1c1cccc(Cl)c1Cl (stereo not drawn) (library stock concentration (final ~1000-fold dilution): 10 mM),NF-kB SEAP reporter activity,[1]; agonist: LPS (TLR4) 0.1 ug/mL,0.954
same,NF-kB SEAP reporter activity,[1]; [4],1.19
same,NF-kB SEAP reporter activity,[1]; [5],0.911
same,NF-kB SEAP reporter activity,[1]; [6],1.1
COC(=O)C1=C(C)NC(C)=C(C(=O)OC)C1c1ccccc1[N+](=O)[O-],NF-kB SEAP reporter activity,[2]; [7],1.59
same,NF-kB SEAP reporter activity,[2]; [8],1.35
CCCC(=O)OCOC(=O)C1=C(C)NC(C)=C(C(=O)OC)C1c1cccc(Cl)c1Cl (stereo not drawn),NF-kB SEAP reporter activity,[2]; [7],1.02
same,NF-kB SEAP reporter activity,[2]; [8],0.958
CCOC(=O)C1=C(C)NC(C)=C(C(=O)OC)C1c1cccc(Cl)c1Cl (stereo not drawn),NF-kB SEAP reporter activity,[2]; [7],1.53
same,NF-kB SEAP reporter activity,[2]; [8],0.952
COC(=O)C1=C(C)NC(C)=C(C(=O)OCC(C)C)C1c1ccccc1[N+](=O)[O-] (stereo not drawn) (library stock concentration (final ~1000-fold dilution): 10 mM),NF-kB SEAP reporter activity,[1]; agonist: LPS (TLR4) 0.1 ug/mL,0.885
same,NF-kB SEAP reporter activity,[1]; [4],0.605
same,NF-kB SEAP reporter activity,[1]; [5],0.675
same,NF-kB SEAP reporter activity,[1]; [6],0.706
COC(=O)C1=C(C)NC(C)=C(C(=O)OCC(C)C)C1c1ccccc1[N+](=O)[O-] (stereo not drawn),NF-kB SEAP reporter activity,[2]; [7],0.706
same,NF-kB SEAP reporter activity,[2]; [8],0.773
CCOC(=O)C1=C(COCCN)NC(C)=C(C(=O)OC)C1c1ccccc1Cl (stereo not drawn) (library stock concentration (final ~1000-fold dilution): 10 mM),NF-kB SEAP reporter activity,[3]; agonist: LPS (TLR4) 0.1 ug/mL,2.23 and 2.05
same,NF-kB SEAP reporter activity,[3]; [4],0.736 and 1.01
same,NF-kB SEAP reporter activity,[3]; [5],0.785 and 0.751
same,NF-kB SEAP reporter activity,[3]; [6],0.888 and 1.41
COC(=O)C1=C(C)NC(C)=C(C(=O)OC)C1c1ccccc1[N+](=O)[O-] (library stock concentration (final ~1000-fold dilution): 10 mM),NF-kB SEAP reporter activity,[1]; agonist: LPS (TLR4) 0.1 ug/mL,2.15
same,NF-kB SEAP reporter activity,[1]; [4],1.42
same,NF-kB SEAP reporter activity,[1]; [5],1.5
same,NF-kB SEAP reporter activity,[1]; [6],1.37
CCC1OC(=O)C(C)C(OC2CC(C)(OC)C(O)C(C)O2)C(C)C(OC2OC(C)CC(N(C)C)C2O)C(C)(OC)CC(C)C(=O)C(C)C(O)C1(C)O (stereo not drawn),NF-kB SEAP reporter activity,[2]; [7],0.947
same,NF-kB SEAP reporter activity,[2]; [8],0.96
CCC1OC(=O)C(C)C(OC2CC(C)(OC)C(O)C(C)O2)C(C)C(OC2OC(C)CC(N(C)C)C2O)C(C)(OC)CC(C)C(=O)C(C)C(O)C1(C)O (stereo not drawn) (library stock concentration (final ~1000-fold dilution): 10 mM),NF-kB SEAP reporter activity,[1]; agonist: LPS (TLR4) 0.1 ug/mL,0.99
same,NF-kB SEAP reporter activity,[1]; [4],0.929
same,NF-kB SEAP reporter activity,[1]; [5],0.942
same,NF-kB SEAP reporter activity,[1]; [6],0.932
CC(=O)C1CCC2C3CC=C4CC(O)CCC4(C)C3CCC12C (stereo not drawn),NF-kB SEAP reporter activity,[2]; [7],1.07
same,NF-kB SEAP reporter activity,[2]; [8],1.3
CC(=O)C1CCC2C3CC=C4CC(O)CCC4(C)C3CCC12C (stereo not drawn) (library stock concentration (final ~1000-fold dilution): 10 mM),NF-kB SEAP reporter activity,[1]; agonist: LPS (TLR4) 0.1 ug/mL,1.1
same,NF-kB SEAP reporter activity,[1]; [4],0.897
same,NF-kB SEAP reporter activity,[1]; [5],0.904
same,NF-kB SEAP reporter activity,[1]; [6],0.972
